# JMJD2E inh = inhibitors of human JMJD2E histone demethylase. B2RXH2. Potency, µM (doses to about 57.1 µM), inactives show top-dose activity change, negative = inhibition, usual class: inhibitors. JMJD2E catalytic domain, FDH-coupled NADH fluorescence (FDH is formaldehyde dehydrogenase). 1.6% of 230,000 active;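 also: 0% = wells with enzyme and -100% = buffer wells without enzyme; nearly all actives have a fitted effect of over 50% in size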
# HTT cytoprotect = cytoprotection in Huntington HTT-Q103 PC12 cell model | PC12 HTT-Q103 induced, cytoprotection, ATP luminescence, 40 h | Potency, µM (doses to about 56.4 µM), inactives show cytoprotection (ATP increase), hits mostly activators | 0.14% of 230,000 active | AID 1471; active = well fitted curve in the direction sought with a large enough effect; inconclusive = small, poorly fitted or top-dose-only effect, or another doubt; inactive = no such curve, though single readings can be large; an effect the other way counts as inactive or inconclusive; also: % of control where 0% means no effect; nearly all actives have a fitted effect of over 45% in size
#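 Quantitative HTS on tebufenozide-induced (100 nM) PC12 cells expressing HTTQ103 exon 1–GFP; compounds tested as a concentration series; survival measured via cellular ATP.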
# HTT aggregate = inhibitors of mutant huntingtin aggregate formation in PC12 cells; PC12 HttQ103-GFP aggregates, Acumen cytometry, 40 h; Potency, µM (doses to about 46.1 µM), for inactives: at the highest dose activity change, negative = inhibition, actives largely listed as inhibitors; 1.1% of 220,000 active; AID 1688; active = well fitted curve in the direction sought with a large enough effect; inconclusive = small, poorly fitted or top-dose-only effect, or another doubt; inactive = no such curve, though single readings can be large; an effect the other way counts as inactive or inconclusive; also: % is scaled to controls: 0 for no effect and ±100 for the full control effect; nearly all actives have a fitted effect of over 60% in size
#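 Aggregate formation scored by laser-scanning cytometer (488 excitation, 500–530 emission) in lysed PC12 cells expressing Q103-GFP after 100 nM tebufenozide induction; library tested in dose series, with ATPLite reagent added in the multiplex.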
# ALDH1A1 inh = inhibitors of human aldehyde dehydrogenase 1A1. P00352. Purified ALDH1A1, NADH fluorescence, propionaldehyde substrate. Potency, µM (series often up to 75.3 µM), for the others: top-dose activity, negative = inhibition, usual class: inhibitors. 7.3% of 220,000 active;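 also: plate controls were no enzyme wells and a reference inhibitor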
# Target sequence (P00352 whole entry, looked up): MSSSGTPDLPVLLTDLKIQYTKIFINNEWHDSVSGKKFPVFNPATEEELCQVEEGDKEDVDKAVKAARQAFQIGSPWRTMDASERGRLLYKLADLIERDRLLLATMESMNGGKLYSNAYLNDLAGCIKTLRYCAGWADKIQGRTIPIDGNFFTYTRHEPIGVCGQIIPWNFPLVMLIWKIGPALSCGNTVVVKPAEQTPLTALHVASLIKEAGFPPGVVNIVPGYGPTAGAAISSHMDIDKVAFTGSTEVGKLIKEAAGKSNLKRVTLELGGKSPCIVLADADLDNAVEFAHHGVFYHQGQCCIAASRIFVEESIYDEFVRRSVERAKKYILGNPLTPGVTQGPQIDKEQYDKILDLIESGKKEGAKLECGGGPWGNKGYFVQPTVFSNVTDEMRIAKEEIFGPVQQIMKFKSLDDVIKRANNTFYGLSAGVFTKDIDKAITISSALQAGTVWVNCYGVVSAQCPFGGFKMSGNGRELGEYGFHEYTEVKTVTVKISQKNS
# HPGD inh = blocks human HPGD enzyme activity. P15428. purified HPGD, NADH fluorescence kinetic, PGE2 substrate. Potency, µM, for inactives: at the top dose activity change, negative = inhibition, hits mostly inhibitors. 4.3% of 150,000 active. AID 894; also: % is scaled to controls: 0 for no effect and ±100 for the full control effect
# Target sequence (P15428 whole entry, looked up): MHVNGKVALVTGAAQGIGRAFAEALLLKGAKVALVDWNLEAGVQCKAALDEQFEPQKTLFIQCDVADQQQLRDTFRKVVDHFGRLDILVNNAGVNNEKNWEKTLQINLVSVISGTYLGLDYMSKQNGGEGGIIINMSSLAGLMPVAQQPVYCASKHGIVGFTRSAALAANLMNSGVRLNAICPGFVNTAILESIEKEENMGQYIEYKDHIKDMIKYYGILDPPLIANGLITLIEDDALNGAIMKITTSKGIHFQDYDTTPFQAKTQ
#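 20 nM HPGD preincubated 15 min at room temperature with compound in 50 mM Tris-HCl pH 8, 0.01% Tween 20. Started with 1 mM NAD+ and 30 uM prostaglandin E2; NADH fluorescence (360/450 nm) read 5 times over 30-s intervals, last minus first.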
# LMNA splice mod = LMNA splicing modulation; HeLa LMNA splicing GFP/RFP minigene ratio, 48 h; Potency, µM (highest dose often 46.1 µM), for the others: at the highest dose ratio change, negative = inhibition, hits mostly inhibitors; 0.01% of 200,000 active; active = well fitted inhibition curve with a large enough effect in the signal ratio, with a control signal flat, not every such curve was filed as active; inconclusive = small, poorly fitted or top-dose-only effect, or effect the other way, or a change in a side signal; the % refers to the signal ratio; also: % is scaled to controls: 0 for no effect and ±100 for the full control effect
#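 S3 HeLa stable clones carrying a lamin A-EGFP splicing minigene plus DsRed2 were seeded at 600 cells/well in Opti-MEM with 2% FBS, pin-dosed and incubated 48 h at 37°C. Acumen cytometry (488 nm) gave the GFP/RFP total-intensity ratio.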
# The depositor's hits bear a star; ? = inconclusive; / = no result shown; ! = not active in a repeat; [ ] = another dose, or the depositor's remark. Rows were chosen to be rich in hits. Some 9.2% of all compounds tested hit in one or more screens of this group. Unless noted, calls follow the shape of the dose curve; as a rule, active = well fitted inhibition curve with a large enough effect (not every such curve was filed as active); inconclusive = small, poorly fitted or top-dose-only effect, or another doubt; inactive = no such curve, though single readings can be large or run the other way. Potency is read from the fitted curve at half-maximal effect.
SMILES,JMJD2E inh,HTT cytoprotect,HTT aggregate,ALDH1A1 inh,HPGD inh,LMNA splice mod
CC[C@@H]1[C@@H]2Cc3ccc(O)cc3[C@@]1(CC)CCN2C,/,20.2%[10 µM],/,6.1%[13.5 µM],-2.1%,/
Cc1cc(/C=C2\C(=O)NC(=S)N(C)C2=O)c(C)n1C1CCCCC1,-4.0%,-1.4%[10 µM],11.7%,-7.7%,-1.3%,-7.6%
N[C@@H](Cc1ccccc1)P(=O)(O)O,/,-16.0%[10 µM],/,-0.9%[13.5 µM],-6.1%,/
Cc1ccc(N2C(=O)NC(=O)/C(=C/C=C/c3ccco3)C2=O)cc1,-22.1%,-4.7%[10 µM],?,?,7.08µM*,?
Cc1cc(C)cc(OP(=O)(Oc2cc(C)cc(C)c2)Oc2cc(C)cc(C)c2)c1,/,-71.4%,/,?,-13.6%,/
CC1C(=O)OC2C1CC[C@@]1(C)C=CC(=O)[C@@]3(C)O[C@@]213 (stereo partly specified),4.2%,35.5µM*,/,4.3%,2.7%,/
O=C1NC(=O)N(Cc2ccco2)C(=O)/C1=C/c1cccn1CCOc1ccccc1Cl,2.4%,30.5%[10 µM],4.0%,-4.3%,28.2µM*,?
Cc1onc(-c2ccccc2Cl)c1C(=O)NCc1ccccn1,10.9%,3.3%[0.074 µM],0.891µM*,10.7%,-8.2%,-4.0%
CCC[C@@H]1CC2=CC(=O)CC[C@]2(C)[C@@H]2CC[C@@]3(C)[C@H](CC[C@]3(O)CCC(=O)O)[C@H]12,4.7%,-45.5%[1.9 µM],/,6.5%,10.8%,/
C=CCn1c(O)c(C(C)=Nc2ccc(C(=O)OCC)cc2)c(=O)[nH]c1=O,-11.1%,-5.8%[0.074 µM],3.0%,31.6µM*,-28.4%,11.9%
NC(=O)c1sc2nc3c(c(-c4cccs4)c2c1N)CCCC3,-18.5%,15.8µM*,/,?,?,?
CCN1C[C@]2(C)CC[C@H](O)[C@@]34[C@@H]5C[C@@H]6[C@@H](OC)C[C@@](O)(C5[C@H]6O)[C@@H](C[C@@H]23)[C@@H]14,6.2%,/,/,8.6%,-8.7%,?
O=CN1C[C@H]2C[C@@H](C1)c1cccc(=O)n1C2,/,4.9%,/,/,/,/
CN1CCN(S(=O)(=O)c2cnc(Cl)c(Br)c2)CC1,1.6%,-46.4%[10 µM],17.2%,2.51µM*,-2.4%,?
N[C@@H](Cc1c[nH]c2cc([N+](=O)[O-])ccc12)C(=O)O,/,10.1%[10 µM],/,3.8%[13.5 µM],-7.7%,/
C=CCn1c(O)c(/C(C)=N/NC(=S)Nc2ccccc2)c(=O)[nH]c1=O,?,17.1%[10 µM],-17.5%[9.22 µM],/,/,/
CCOC(=O)N1CCN(Cc2ccccc2F)CC1,?,13.5%[0.074 µM],9.1%,14.1µM*,-0.6%,6.8%
O=C(O)[C@@H](Br)[C@H](Br)C(=O)O,/,8.7%[10 µM],/,14.6%[13.5 µM],-4.2%,/
O=P(O)(O)c1ccccc1 (tested in a mixture with another compound),/,11.0%[10 µM],/,10.6%[13.5 µM],-7.4%,/
O=C(c1cccc(Cl)c1)C1CCCN(Cc2cccc3cnccc23)C1 (stereo unspecified),1.3%,21.2%[10 µM],0.3%[9.22 µM],6.0%,/,/
O=C(Nc1ccc(Oc2ccc(Cl)cc2)c(Cl)c1)c1cc(I)cc(I)c1O,/,-54.4%,12.6µM*,/,/,/
CN1CCN(c2ccc(C=O)cc2)CC1,-1.5%,23.6%,18.6%,12.6µM*,-5.3%,11.5%
CC(=NCC1CCCO1)c1c(O)n(C2CCCCC2)c(=O)[nH]c1=O (stereo unspecified),-25.4%,10.4%[10 µM],3.2%[9.22 µM],/,/,/
CCOC(=O)CBr,/,17.0%,/,?,-11.8%,/
FC(F)(F)c1ccc(Cl)cc1,/,-1.5%,/,0.2%,-3.0%,/
SMILES,JMJD2E inh,HTT cytoprotect,HTT aggregate,ALDH1A1 inh,HPGD inh,LMNA splice mod
COc1ccccc1CN1CCN(Cc2ccc(Cl)cc2)CC1,20µM*,-2.9%[10 µM],11.3%,?,/,/
CC(=NCCN1CCOCC1)c1c(O)n(C2CCCCC2)c(=O)[nH]c1=O,-8.0%,-15.6%,0.3%,14.1µM*,0.3%,?
Cc1cc(OCCCC(=O)NCc2cccs2)ccc1Cl,14.1%,8.8%[10 µM],-2.9%,11.3%,-17.2%,?
Cc1cc(/C=C2/C(=O)NC(=O)N(C)C2=O)c(C)n1-c1ccccc1,-5.3%,-34.0%,-19.2%[9.22 µM],2.0%,/,?
O=[N+]([O-])c1ccc(-c2[se]c3ccccc3c2I)cc1,/,-15.9%,/,?,-25.3%,/
CCOC(=O)c1c(/N=C/C2C(=O)NC(=S)NC2=O)sc(C)c1C,-4.3%,/,26.4%,20µM*,/,/
CCc1ccc(N2C(=O)NC(=O)/C(=C\C=C\c3ccco3)C2=O)cc1,-17.2%,-29.8%[10 µM],43.8%[9.22 µM],/,/,/
C[C@H](N)C(=O)N[C@@H](C)C(=O)N[C@@H](Cc1ccccc1)C(=O)CCl,/,-22.5%,/,-15.6%,/,/
OCCCc1ccc(O)c(O)c1,?,10.8%[10 µM],5.6%[9.22 µM],?,/,/
Nc1nnnn1CCO,/,7.7%[10 µM],/,-0.3%[13.5 µM],-4.2%,/
Cc1nn(-c2ccccc2)c2c1C(c1ccc3c(c1)OCO3)SCC(=O)N2 (stereo unspecified),-3.6%,9.9%[10 µM],-5.3%,-15.7%,8.91µM*,-1.5%
CC(C)=CCCC1(C)C=Cc2c(O)c3c(c(CC=C(C)C)c2O1)OC12C(CC4CC1C(C)(C)OC2(C/C=C(/C)C(=O)O)C4O)C3=O (stereo unspecified),?,3.16µM*,/,?,-19.5%,/
Cc1cc(C=C2C(=O)N(C)C(=S)N(C)C2=O)c(C)n1C1CCCC1,-4.2%,-12.3%,-15.4%,22.4µM*,-12.6%,-0.2%
CCCCn1c(=O)c(C=Nc2cc([N+](=O)[O-])ccc2OC)c(O)n(CCCCl)c1=O,?,/,22.7%,11.2µM*,-18.0%,?
O=C=NC1CCCCC1,/,-8.0%,/,28.2µM*!,-4.3%,/
CN1CCc2nc3sc(C#N)c(N)c3c(-c3cccs3)c2C1,-14.5%,12.6µM*,-3.6%,-2.5%,-8.2%,0.1%
CN(C)C(=O)Nc1cccc(C(F)(F)F)c1,/,-24.0%,/,2.7%,-4.1%,/
O=C(O)Cc1ccc([N+](=O)[O-])cc1[N+](=O)[O-],/,-0.5%[10 µM],/,-5.7%[13.5 µM],-2.9%,/
O=C1NC(=O)N(Cc2cccs2)C(=O)/C1=C/c1ccc(N2CCOCC2)cc1,?,-40.9%,-0.1%,7.08µM*,/,-5.6%[46 µM]
CCN1C(=O)C(=Cc2cc(C)n(C3CC3)c2C)C(=O)N(CC)C1=S,-2.4%,-7.8%[10 µM],?,10µM*,-19.0%,-7.9%
C=CC(=O)OCC,/,-3.4%,/,7.7%,-3.7%,/
CN1CCN(c2ccc(N)cc2)CC1,?,21.7%,11.5%,31.6µM*,-13.1%,-11.3%
C[C@@H](C(=O)O)c1ccc(-c2ccccc2)c(F)c1,2.2%,-8.0%,3.8%[20.6 µM],0.5%,28.2µM*,?

# Screens (PubChem)
